# Source: PubChem BioAssay
# The list is not random: actives were taken first. Their share in the collection is about 1.3%.
# TRPML1 inh – inhibitors of human TRPML1 channel | Q9GZU1 | TRPML1-inducible cells, Ca2+ dye fluorescence, FDSS; stronger effect = lower value; inhibition of EC80 agonist-evoked calcium signal | activity change, negative = inhibition, % (concentration not given with the values) | hit rate 0.02% among 390,000 | AID 624415; in the data active means activity change below about -50%; inconclusive means between about -30% and that limit;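 further: stimulus is agonist 54-4 at its EC80 concentration; on the % scale 0 is the no-effect control and ±100 the full control effect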
#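 Tet-induced TRPML1-DL cells loaded with Ca8 no-wash calcium dye were read kinetically on FDSS. Compound addition was followed by EC80 agonist 54-4 (4 uM final); inhibition was read over 110 s.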
# TRPV1 ag – human TRPV1 agonism; Q8NER1; activation, % at 8.33 µM; AID 540275; hit rate 0.19% among 320,000; TRPV1-expressing cells, Fluo-8 calcium influx, agonist mode; in the data active means activation above about 80%; inconclusive means between about 30% and that limit; further: 0% is about no effect
#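 TRPV1-expressing cells were cultured overnight at 35.5C and loaded with Fluo-8 calcium dye for 40 to 90 min at room temperature. After a 10 s baseline, compound was added and calcium influx was read kinetically for 3 min (ex 480/em 520 nm).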
# KCNH2 WT inh – inhibitors of human wildtype KCNH2 potassium channel; hit rate 0.37% among 340,000; activity change, % at 1.84 µM; AID 720551; U2OS, BacMam KCNH2, thallium flux FluxOr; stronger effect = lower value;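 active means maximum activity change below -70%; inconclusive means maximum activity change between -70% and -50%; inactive means maximum activity change above -50%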; further: on the % scale 0 is the no-effect control and ±100 the full control effect
#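 U2OS cells were transduced with wild-type KCNH2 virus (2.03 x 10^8 / mL) for 4 h at room temperature, then cultured overnight at 37 C. Thallium flux was read with FluxOr dye. Rate constants were normalized to DMSO controls.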
# KCNH2 3.1 inh – inhibitors of human KCNH2 3.1 potassium channel isoform. U2OS KCNH2 3.1, thallium flux FluxOr; stronger effect = lower value. activity change, % (tested at about 1.8 µM). hit rate 0.95% among 340,000. AID 720553;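 active means maximum activity change below -70%; inconclusive means maximum activity change from -70% to -50%; inactive means maximum activity change above -50%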;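 further: thallium influx rate constant from kinetic fluorescence after stimulation buffer; on the % scale 0 is the no-effect control and ±100 the full control effect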
#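 U2OS cells transduced with KCNH2 3.1 mutant virus (1.77 x 10^8 /mL, 4 h), plated overnight at 37 C, loaded 45 min with FluxOr dye plus Red40 quencher. Thallium flux rate constant from kinetic reads after stimulation buffer, normalised to controls.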
# TRPV1 potentiator – potentiators of human vanilloid receptor 1 (TRPV1). hit rate 0.02% among 320,000. potentiation, % at 8.33 µM. AID 540277. Q8NER1. TRPV1-expressing cells, Fluo-8 calcium influx, capsaicin EC20 potentiation; in the data active means potentiation above about 80%; inconclusive means between about 30% and that limit; further: 0% is about no effect
#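 TRPV1-expressing cells were cultured overnight at 35.5C and loaded with Fluo-8 calcium dye for 40 to 90 min at room temperature. After a 10 s baseline, compound was added and calcium influx was read kinetically for 3 min (ex 480/em 520 nm).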
# TRPML1 agonist – activates the human TRPML1 channel; TRPML1-expressing cells, Ca2+ dye fluorescence, FDSS; activation, % (concentration not given with the values); Q9GZU1; hit rate 0.12% among 410,000; in the data active means activation above about 50%; inconclusive means mostly about 30% to 49%; further: 0% is about no effect
#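 Tetracycline-induced TRPML1-DL cells are seeded and incubated overnight before loading with a no-wash Ca2+ dye and quencher. Agonist activity is taken from the 110 s fluorescence read following compound pin-transfer on an FDSS, before EC80 54-4 challenge.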
# Numbers without * were called inactive; ? = inconclusive; / = no result shown.
SMILES,TRPML1 inh,TRPV1 ag,KCNH2 WT inh,KCNH2 3.1 inh,TRPV1 potentiator,TRPML1 agonist
O=C(CSc1nc2ccccc2c(=O)n1CCCN1CCOCC1)Nc1ccc(F)c(Cl)c1,28,/,7,-28,/,0
O=C(C[n+]1cccc(Br)c1)c1ccc(Br)cc1,/,/,/,/,/,0
N=C1C(c2ccccc2)=C(O)CN1c1cccc(S(=O)(=O)N2CCCCC2)c1,29,0,-225*,6,0,0
Cc1noc(/C=C/N(C)C)c1S(=O)(=O)N(C)Cc1ccc(F)cc1,-3,-2,-134*,-199*,20,0
COc1cc(S(=O)(=O)NCCc2c(C)[nH]c3ccccc23)c(C)cc1C,-1,/,/,/,/,-1
CC(C)c1ccc2oc(-c3cccc(NC(=O)c4ccc5c(c4)OCCO5)c3)nc2c1,-9,/,/,/,/,2
Fc1cccc(Cc2noc(CN3CCSCC3)n2)c1,10,10,-36,6,-3,-1
Fc1ccc(NC(=S)NCc2ccc3c(c2)OCO3)cc1,37,?,2,-71*,-2,0
Cc1cc(=O)n(-c2ccc(Cl)cc2)c(=O)[nH]1,3,-1,4,-5,22,0
Cc1ccc2[nH]c(=O)c(CN(Cc3cccs3)S(=O)(=O)c3ccc4c(c3)OCCO4)cc2c1,18,0,3,-120*,-9,1
CCCOC(=O)c1ccc(NC(=O)c2nc3nc(C)cc(C)n3n2)cc1,-26,-1,5,-3,15,0
O=c1[nH]c(=O)n(Cc2ccccc2)c2nc(-c3ccc(Oc4ccc(F)cc4)c([N+](=O)[O-])c3)n(CCO)c12,-2,22,-28,-86*,2,1
CCc1ccccc1Nc1cc(C(=O)NC(C)c2ccccc2)c2ccccc2n1 (configuration not stated),-5,/,/,/,/,2
C=CCn1c(SC(C)C#N)nc2ccccc2c1=O (configuration not stated),/,/,/,/,/,-1
CCOC(=O)c1sc(-c2ccccc2)cc1NC(=O)Nc1ccccc1,-10,88*,2,-1,0,1
CCOC(=O)c1c(C)[nH]c(C)c1S(=O)(=O)NCC(=O)Nc1ccc(C)c(N(C)C)c1,-19,/,/,/,/,-1
COc1ccc(C(=O)N2CCN(CCNC(=O)C(=O)Nc3ccc(Br)cc3)CC2)cc1,-25,-4,20,-105*,-18,1
COc1ccc([C@@H]2[C@@H]3C(=O)N(C(C)(C)C)C(=O)[C@@H]3[C@]3(Cc4ccccc4)C(=O)N(c4cccc(F)c4)C(=O)N23)cc1,-9,-5,5,-74*,8,1
COc1ccc(C2NC(=S)NC(C)=C2C(=O)c2ccccc2)cc1OC (configuration not stated),11,-2,1,3,0,0
Cc1cc(NC(=O)CN2CCN(C/C=C/c3ccccc3)CC2)c([N+](=O)[O-])cc1C,3,-1,-17,-92*,3,0
O=C(CSc1nc2ccccc2[nH]1)NCCc1ccc(Cl)cc1,11,?,-121*,-30,1,1
COc1ccc(/C=C/C(=O)NCCc2ccc(OC)c(OC)c2)cc1,38,11,-4,-9,-10,0
CCc1c(C)c2cc(Cl)c(O)c(CN(C)C)c2oc1=O,0,0,-7,-88*,-4,0
Fc1ccc(-n2cc(CNCCc3ccccn3)c(-c3ccccc3Cl)n2)cc1,13,25,-47,-115*,-5,1
Cc1ccc(CN2CCN(Cc3ccc(-n4cccn4)cc3C)CC2CCO)cc1 (configuration not stated),11,-3,-91*,-158*,11,-1
CCNc1c2c3c(cccc3n(C)c1=O)C(=O)c1ccccc1-2,-29,86*,-32,-16,-9,67*
N#Cc1ccc(OCc2nnc(SCC(=O)N3CCCc4ccccc43)n2-c2ccccc2)cc1,-3,7,-13,-14,3,4
CCCOc1cccc(-c2nn(-c3ccccc3)cc2/C=C(\C#N)C(=O)NCCCn2ccnc2)c1,3,?,-187*,0,-7,0
C/C(=N\Nc1ccc2nncn2n1)c1ccco1,0,3,1,16,-7,-1
O=C(c1ccc2nccnc2c1)N1CCN(Cc2ccc3c(c2)OCO3)CC1,-4,-2,-3,-87*,-7,0
